Results filed as inconclusive are left out. Calls of active or inactive are those of the source. How the source made its calls: active means hit-call score of the fitted dose curve at least 0.9, where 1 is the maximum; inconclusive means response in the unintended direction; inactive means score below 0.9.

The results in this text go back to PubChem BioAssay (EPA / NIEHS).

Chain of Glucocorticoid receptor (Homo sapiens) (P04150 whole entry, looked up, the tested form may be a part): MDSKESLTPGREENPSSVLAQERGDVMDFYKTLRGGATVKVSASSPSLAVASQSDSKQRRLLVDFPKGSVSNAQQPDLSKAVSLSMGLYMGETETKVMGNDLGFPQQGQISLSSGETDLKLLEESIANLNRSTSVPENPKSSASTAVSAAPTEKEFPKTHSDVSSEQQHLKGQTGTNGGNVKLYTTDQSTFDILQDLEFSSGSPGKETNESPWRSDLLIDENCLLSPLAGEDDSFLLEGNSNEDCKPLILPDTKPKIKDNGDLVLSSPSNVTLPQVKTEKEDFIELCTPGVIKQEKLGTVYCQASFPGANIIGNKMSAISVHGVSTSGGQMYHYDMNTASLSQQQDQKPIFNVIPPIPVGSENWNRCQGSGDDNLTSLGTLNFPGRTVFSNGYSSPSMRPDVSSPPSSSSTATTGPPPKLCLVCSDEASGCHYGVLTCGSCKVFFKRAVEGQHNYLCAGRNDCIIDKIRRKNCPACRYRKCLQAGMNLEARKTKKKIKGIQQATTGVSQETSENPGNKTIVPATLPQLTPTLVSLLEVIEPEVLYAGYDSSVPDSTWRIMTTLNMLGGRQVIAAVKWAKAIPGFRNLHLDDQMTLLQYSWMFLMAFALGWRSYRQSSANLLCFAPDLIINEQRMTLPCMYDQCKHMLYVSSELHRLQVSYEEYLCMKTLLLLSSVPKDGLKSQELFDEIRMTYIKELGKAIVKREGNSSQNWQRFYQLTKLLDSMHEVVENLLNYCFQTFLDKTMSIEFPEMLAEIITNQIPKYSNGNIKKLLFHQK

The target of the first test is Glucocorticoid receptor (Homo sapiens) (UniProt P04150). The experiment in a line: ATG_GR_TRANS: Attagene TRANS-FACTORIAL HepG2 Assay for human Glucocorticoid Receptor (GR) (AID 2282978).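 Further: activators score as hits since higher reporter transcript over DMSO is fitted.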 The conditions noted are these: HepG2 Attagene TRANS GR reporter, mRNA transcription. The procedure, abridged:
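Measurement of GAL4-UAS-driven reporter mRNA in human HepG2 liver cells 24 h post-dosing, using RT-PCR with fluorescent labelling and capillary electrophoresis; the transfected constructs report exogenous NR-GAL4 chimera activity, fitted upward against DMSO.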
Regarding `CC1OC1C1CCC2(C)OC2C1` (stereo not given), the outcome was inactive.

`c1ccc(-c2ccccn2)nc1`: the call was inactive.

With `CC1(C)O[C@@H]2C[C@H]3[C@@H]4C[C@H](F)C5=CC(=O)C=C[C@]5(C)[C@@]4(F)[C@@H](O)C[C@]3(C)[C@]2(C(=O)CO)O1`, the AC50 was 52.5 nM (active).

`CC(=O)OC1C2(C)CCC(C2)C1(C)C` (stereo not given): the result was inactive.

Turning to `CCCCCCCOC(=O)CCC`, the compound was classed as inactive.

For the compound `CCOC(=O)Cc1cccc2ccccc12`, the result was inactive.

As for `C=C(C)C(=O)OCCO`, the compound was classed as inactive.

Regarding `C=CC=CC=CCCCCC`, the outcome was inactive.

As to `CC(=O)OCCC1CCCCC1`, the result was inactive.

As to `CC(=O)[C@H]1[C@H](C#N)C[C@H]2[C@@H]3CC=C4C[C@@H](O)CC[C@]4(C)[C@H]3CC[C@@]21C`, the result was inactive.

Regarding `CCCCC/C=C\CCC=O`, the outcome was inactive.

In the case of `Nc1ccc(N=Nc2ccccc2)c(N)n1`, the result was inactive.

As to `C=CC(C)(CCC=C(C)C)OC(=O)CC(C)C` (stereo not given), the compound was called inactive.

As to `CC(C)(C)c1ccc(N)cc1`, the compound was classed as inactive.

Consider `O=C(c1ccccc1)c1ccc(O)c(O)c1O`, for which the call was inactive.

Consider `Nc1ccc2cc3ccccc3cc2c1`, for which the call was inactive.

Consider `CN(C)CCCN(C)C`, for which the compound was called inactive.

On to `Cc1ccc([N+](=O)[O-])cc1S(=O)(=O)O`, for which the outcome was inactive.

As for `COc1cc(NC(=O)CC(C)=O)c(OC)cc1Cl`, the compound was called inactive.

As to `CNC(=S)NN`, the result was inactive.

Turning to `O=C(O)CCCC[C@@H]1SC[C@@H]2NC(=O)N[C@@H]21`, the outcome was inactive.

With `CCCOC(=O)CCCCC(=O)OCCC`, the compound was called inactive.

`C=C(C)CCO`: the compound was called inactive.

`C=C[Si](C)(C)O[Si](C)(C)C=C`: the compound was classed as inactive.

Turning to `CCCCCCCCCCCCCCCCCC#N`, the compound was called inactive.

For `CC(C)(C)C1CCCCC1=O` (stereo not given), the call was inactive.

`C[C@]12CCC(=O)C=C1CC[C@@H]1[C@@H]2C(=O)C[C@@]2(C)[C@H]1CC[C@]2(O)C(=O)CO`: the call was inactive.

Take `CC1(C)O[C@@H]2C[C@H]3[C@@H]4C[C@H](F)C5=CC(=O)CC[C@]5(C)[C@H]4[C@@H](O)C[C@]3(C)[C@]2(C(=O)CO)O1`: the AC50 is 72.8 nM (active).

As for `O=C1c2ccccc2C(=O)C1c1nc2ccccc2c(Br)c1O`, the result was inactive.

On to `O=C(Nc1ccccc1)c1ccccc1O`, for which the call was inactive.

For `CC=CC(=O)N(CC)c1ccccc1C`, the call was inactive.

In the case of `CC(=O)OCC(=O)[C@@]12N=C(C)O[C@@H]1C[C@H]1[C@@H]3CCC4=CC(=O)C=C[C@]4(C)[C@H]3[C@@H](O)C[C@@]12C`, the AC50 was 82.7 nM (active).

Take `CCC(C)OC(=O)c1ccc(O)cc1` (stereo not given): the outcome was inactive.

As for `CCCCCCCCCCCCCCCC(=O)OCC`, the compound was called inactive.

On to `O=c1[nH]nc(-c2ccc([N+](=O)[O-])o2)o1`, for which the call was inactive.

As for `O=c1cc(-c2ccccc2)oc2ccccc12`, the result was inactive.

Regarding `CC(=O)NS(=O)(=O)c1ccc(N)cc1`, the compound was classed as inactive.

Consider `CCCCCC/C=C/C=O`, for which the outcome was inactive.

As to `O=C1CCCN1CCO`, the compound was called inactive.

Turning to `C=C(C)c1cccc(C(C)(C)N=C=O)c1`, the compound was classed as inactive.

In a further test the target is Oxysterols receptor LXR-alpha (Homo sapiens) (UniProt Q13133). The experiment in a line: ATG_LXRa_TRANS: Attagene TRANS-FACTORIAL HepG2 Assay for human Liver X Receptor alpha (LXRa) (AID 2282980). The conditions noted are these: HepG2 Attagene TRANS reporter, LXRa transactivation. The procedure, abridged: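 Chemical-induced reporter mRNA measured by RT-PCR with fluorescent labelling and capillary electrophoresis after 24 h dosing of transiently transfected HepG2 cells expressing exogenous NR-Gal4 chimeras; increases scored against DMSO baseline.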
Chain of Oxysterols receptor LXR-alpha (Homo sapiens) (Q13133 whole entry, looked up, the tested form may be a part): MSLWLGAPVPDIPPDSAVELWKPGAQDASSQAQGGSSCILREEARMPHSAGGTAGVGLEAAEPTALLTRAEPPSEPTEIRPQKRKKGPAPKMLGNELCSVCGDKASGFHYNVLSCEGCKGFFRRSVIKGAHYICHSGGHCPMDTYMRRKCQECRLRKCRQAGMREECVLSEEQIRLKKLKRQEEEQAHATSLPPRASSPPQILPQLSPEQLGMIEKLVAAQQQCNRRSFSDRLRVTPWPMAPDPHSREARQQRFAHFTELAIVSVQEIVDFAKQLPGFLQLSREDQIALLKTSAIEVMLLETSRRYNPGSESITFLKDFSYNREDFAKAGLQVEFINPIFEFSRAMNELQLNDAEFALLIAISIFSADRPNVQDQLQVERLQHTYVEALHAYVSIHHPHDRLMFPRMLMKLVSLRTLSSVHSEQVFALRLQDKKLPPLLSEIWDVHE
Regarding `CC1OC1C1CCC2(C)OC2C1` (stereo not given), the compound was called inactive.

In the case of `c1ccc(-c2ccccn2)nc1`, the compound was classed as inactive.

`CC1(C)O[C@@H]2C[C@H]3[C@@H]4C[C@H](F)C5=CC(=O)C=C[C@]5(C)[C@@]4(F)[C@@H](O)C[C@]3(C)[C@]2(C(=O)CO)O1`: the compound was classed as inactive.

In the case of `CC(=O)OC1C2(C)CCC(C2)C1(C)C` (stereo not given), the outcome was inactive.

As for `CCCCCCCOC(=O)CCC`, the result was inactive.

Regarding `CCOC(=O)Cc1cccc2ccccc12`, the compound was called inactive.

As for `C=C(C)C(=O)OCCO`, the compound was called inactive.

Turning to `C=CC=CC=CCCCCC`, the call was inactive.

On to `CC(=O)OCCC1CCCCC1`, for which the outcome was inactive.

For `CC(=O)[C@H]1[C@H](C#N)C[C@H]2[C@@H]3CC=C4C[C@@H](O)CC[C@]4(C)[C@H]3CC[C@@]21C`, the compound was called inactive.

Regarding `CCCCC/C=C\CCC=O`, the result was inactive.

Take `Nc1ccc(N=Nc2ccccc2)c(N)n1`: the result was inactive.

For the compound `C=CC(C)(CCC=C(C)C)OC(=O)CC(C)C` (stereo not given), the outcome was inactive.

Regarding `CC(C)(C)c1ccc(N)cc1`, the compound was classed as inactive.

With `O=C(c1ccccc1)c1ccc(O)c(O)c1O`, the compound was called inactive.

As for `Nc1ccc2cc3ccccc3cc2c1`, the result was inactive.

As to `CN(C)CCCN(C)C`, the outcome was inactive.

On to `Cc1ccc([N+](=O)[O-])cc1S(=O)(=O)O`, for which the call was inactive.

Turning to `COc1cc(NC(=O)CC(C)=O)c(OC)cc1Cl`, the compound was called inactive.

With `CNC(=S)NN`, the call was inactive.

For the compound `O=C(O)CCCC[C@@H]1SC[C@@H]2NC(=O)N[C@@H]21`, the outcome was inactive.

Regarding `CCCOC(=O)CCCCC(=O)OCCC`, the call was inactive.

As to `C=C(C)CCO`, the compound was classed as inactive.

Turning to `C=C[Si](C)(C)O[Si](C)(C)C=C`, the call was inactive.

Take `CCCCCCCCCCCCCCCCCC#N`: the outcome was inactive.

Take `CC(C)(C)C1CCCCC1=O` (stereo not given): the call was inactive.

For the compound `C[C@]12CCC(=O)C=C1CC[C@@H]1[C@@H]2C(=O)C[C@@]2(C)[C@H]1CC[C@]2(O)C(=O)CO`, the compound was called inactive.

`CC1(C)O[C@@H]2C[C@H]3[C@@H]4C[C@H](F)C5=CC(=O)CC[C@]5(C)[C@H]4[C@@H](O)C[C@]3(C)[C@]2(C(=O)CO)O1`: the result was inactive.

In the case of `O=C1c2ccccc2C(=O)C1c1nc2ccccc2c(Br)c1O`, the outcome was inactive.

With `O=C(Nc1ccccc1)c1ccccc1O`, the result was inactive.

As to `CC=CC(=O)N(CC)c1ccccc1C`, the compound was classed as inactive.

On to `CC(=O)OCC(=O)[C@@]12N=C(C)O[C@@H]1C[C@H]1[C@@H]3CCC4=CC(=O)C=C[C@]4(C)[C@H]3[C@@H](O)C[C@@]12C`, for which the outcome was inactive.

Consider `CCC(C)OC(=O)c1ccc(O)cc1` (stereo not given), for which the compound was classed as inactive.

Take `CCCCCCCCCCCCCCCC(=O)OCC`: the compound was called inactive.

With `O=c1[nH]nc(-c2ccc([N+](=O)[O-])o2)o1`, the result was inactive.

As for `O=c1cc(-c2ccccc2)oc2ccccc12`, the compound was called inactive.

Take `CC(=O)NS(=O)(=O)c1ccc(N)cc1`: the compound was classed as inactive.

For `CCCCCC/C=C/C=O`, the result was inactive.

Take `O=C1CCCN1CCO`: the compound was classed as inactive.

As to `C=C(C)c1cccc(C(C)(C)N=C=O)c1`, the compound was called inactive.

By AC50 is commonly meant the concentration giving half of the maximal activity seen.
